According to PubChem BioAssay (Tox21):
Records with an inconclusive call do not appear. Values without a mark were called inactive. Active and inactive are the calls of the source. Calls come from the whole dose curve; as a rule, active = well fitted activation curve with a large enough effect in the repeat runs; inconclusive = weak or mixed curves; inactive = flat fitted curve, though single readings scatter.

Assay: A CellTox Green Cytotoxicity Assay to monitor cytotoxicity in HepG2 cells - 40 hour (AID 1224879); note: nearly all actives have a fitted effect of over 40% in size
Conditions: CellTox Green fluorescence; series mostly up to 76.8 µM; cytotoxicity increase: at the top concentration
Excerpt: National Center for Advancing Translational Sciences [NCATS]
NIH Chemical Genomics Center [NCGC]
U.S. Environmental Protection Agency [EPA]
National Institutes of Environmental Health Sciences [NIEHS]
National Toxicology Program [NTP]
Cell-based models are critical for drug discovery. Determining the natural cytotoxic effects resulting from test compounds is an essential research activity. A CellTox Green Cytotoxicity Assay to monitor cytotoxicity in real time of continues cell culture during 40 hours of the compound treatment was used to screen Tox21 10K library compounds in HepG2 cells. CellTox Green Cytotoxicity Assay is a nonlytic, homogeneous, biofluorescent method to measure cytotoxicity in cell culture after experimental manipulation. The assay system uses a proprietary asymmetric cyanine dye that is excluded from viable cells but preferentially stains the dead cell's DNA. […] Viable cells produce no appreciable increases in fluorescence. Therefore, the fluorescence signal produced by the binding interaction with dead cell DNA is proportional to cytotoxicity.
The mixture of HepG2 cell suspension and reagents were dispensed at 600cells/6 ul/well in 1536-well tissue culture treated black solid bottom plates using a Multidrop dispenser. After the assay plates were incubated at a 37 C/5% CO2 incubator for 5 hours, 23 nL of compounds dissolved in DMSO, positive and negative controls was transferred to the assay plate by a pintool work station. The plates were incubated at 37 C for 40 hours. The fluorescence intensity were measured at 0h, 8h, 16h, 24h, 32h and 40h time points using ViewLux plate reader during compound treatment.
% is set by controls: 0 for no effect and ±100 for the full control effect; potency is the fitted concentration of half-maximal effect.

| SMILES | cytotoxicity increase | Potency |
| --- | --- | --- |
| CSSc1ccoc1C | -11.2% | – |
| CC(C)C(O)C(C)(C)CO (stereo not given) | -12.8% | – |
| CC(C)(C)NCC(O)COc1cccc2c1C[C@H](O)[C@H](O)C2 (stereo not given in full) | -3.15% [at 35.3 µM] | – |
| CCC1CCC(CCC(=O)O)C1 (stereo not given) | -2.08% | – |
| CC(C)(C)S | -6.85% | – |
| N[C@@H](Cc1cc(I)c(O)c(I)c1)C(=O)O | -1.96% [at 35.3 µM] | – |
| NC(=O)CCCCC(N)=O | -1.07% | – |
| C[C@@H]1[C@H](O)[C@@H](C)/C=C/C=C\C=C\C=C\C=C\C=C\C=C\[C@H](O[C@@H]2O[C@H](C)[C@@H](O)[C@H](N)[C@@H]2O)C[C@@H]2O[C@](O)(C[C@@H](O)C[C@@H](O)[C@H](O)CC[C@@H](O)C[C@@H](O)CC(=O)O[C@H]1C)C[C@H](O)[C@H]2C(=O)O (stereo in doubt) | 21.5% | – |
| CCCCCCCCCCCCCC(=O)OCC(O)CO (stereo not given) | -16.5% | – |
| CCN(Cc1cccc(S(=O)(=O)O)c1)c1ccc(C(=C2C=CC(=[N+](CC)Cc3cccc(S(=O)(=O)O)c3)C=C2)c2ccccc2S(=O)(=O)[O-])cc1 | -9.35% [at 35.3 µM] | – |
| CCOC(=O)c1c(N)sc2c1CCN(Cc1ccccc1)C2 | 1.75% [at 35.3 µM] | – |
| O=C(Nc1ccc(C(=O)O)c(O)c1)c1ccccc1 | 3.48% [at 35.3 µM] | – |
| COc1ccc(CCN(C)CCCN2CCc3cc(OC)c(OC)cc3CC2=O)cc1OC | -8.11% [at 35.3 µM] | – |
| CC(=O)NNC(C)=O | 7.18% | – |
| CCN(CC)c1cccc(O)c1 | -0.263% | – |
| CCOC(=O)C(C)O (stereo not given) | -2.37% | – |
| Cc1cccc(C)c1NC(=O)c1cc(S(N)(=O)=O)c(Cl)cc1O | -11.6% [at 35.3 µM] | – |
| CS(=O)(=O)c1ccc([C@@H](C[C@H]2CCC(=O)C2)C(=O)Nc2cnccn2)cc1Cl | -11.2% | – |
| Cc1c[nH]c2ccccc12 | -0.523% [at 35.3 µM] | – |
| O=C(NC(Cc1cc(=O)[nH]c2ccccc12)C(=O)O)c1ccc(Cl)cc1 (stereo not given) | -0.0735% [at 35.3 µM] | – |

| SMILES | cytotoxicity increase | Potency |
| --- | --- | --- |
| O=CNNC=O | -6.18% | – |
| CNC1CCCN(c2c(F)cc3c(=O)c(C(=O)O)cn(C4CC4)c3c2OC)C1 (stereo not given) | -4.33% [at 35.3 µM] | – |
| CC(=O)N[C@@H](Cc1ccc(O)cc1)C(=O)O | -15.3% [at 35.3 µM] | – |
| CCN(CC)CCOc1ccccc1C(=O)CCc1ccccc1 | 3.92% [at 35.3 µM] | – |
| Cc1cc(CCC(=O)OCCOCCOCCOC(=O)CCc2cc(C)c(O)c(C(C)(C)C)c2)cc(C(C)(C)C)c1O | -16.8% | – |
| Cc1ccc(S(=O)(=O)NC(=O)NC2CCCCC2)cc1 | -8.03% [at 35.3 µM] | – |
| Nc1ccc(N=Nc2ccc(N)cc2)cc1 | -14.4% [at 35.3 µM] | – |
| Nc1ccc(NC(=O)c2ccc(N)cc2)cc1 | -1.57% | – |
| O=C(c1ccccc1)C1CCC1 | – | 27.5 µM (active) |
| C[C@H](CS)C(=O)N1CCC[C@H]1C(=O)O | -0.239% [at 35.3 µM] | – |
| O=C(NS(=O)(=O)/C=C/c1ccccc1)c1ccc(F)cc1Cl | – | 54.9 µM (active) |
| COc1ccc(C(=O)NCc2ccc(OCCN(C)C)cc2)cc1OC | 11.5% [at 35.3 µM] | – |
| CC1=C2[C@@H]([C@H](C)CC[C@H]2/C=C(\C)C(=O)O)[C@H](O)C1 | 0.669% | – |
| CN=C(N)NC(=O)Nc1c(C)cccc1C | -6.58% [at 35.3 µM] | – |
| C=CC(=O)NC(C)C | -1.98% | – |
| CCCCCCOC(=O)CCCCC | -7.08% | – |
| CC(C)N=C=NC(C)C | -10.9% | – |
| CC(C)c1ccc(C#N)cc1 | 20.9% | – |
| CC(C)(C)C(O)/C=C/c1ccc2c(c1)OCO2 (stereo not given) | -3.38% [at 35.3 µM] | – |
| O=C1OC(=O)c2c(Br)c(Br)c(Br)c(Br)c21 | 1.06% | – |
